Data from PubChem BioAssay.
Active and inactive are the calls of the source.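 How the source made its calls: active means thallium flux through the channel raised or lowered by more than 3 SD from vehicle-only wells, actives on both sides; inactive means the rest.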

Experiments:
Assay in all cases: modulators of BK channel variants, profiling panel, selectivity assay, cell-based, U2OS BacMam, thallium flux, beta subunits (AID 1259406);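 further: initial slope of Thallos dye fluorescence rise after thallium is added; log ratio against the mean of 0.3% DMSO vehicle wells on the same plate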
[1] = system: F380Y; settings: at 30 µM
[2] = system: F380Y/beta1; settings: at 30 µM
[3] = system: F380Y/beta2Delta; settings: at 30 µM
[4] = system: F380Y/beta4; settings: at 30 µM
[5] = biological target: Calcium-activated potassium channel subunit alpha-1 (Homo sapiens) + Leucine-rich repeat-containing protein 26 (Homo sapiens) (UniProt Q12791+Q2I0M4); settings: F380Y/Slo1WT/gamma1, at 30 µM
[6] = system: R275C; settings: at 30 µM
[7] = system: R275C/beta1; settings: at 30 µM
[8] = system: R275C/beta2Delta; settings: at 30 µM
[9] = system: R275C/beta4; settings: at 30 µM
[10] = system: R275C/Slo1WT/beta2; settings: at 30 µM

Measured: log fold change Tl+ flux

Chain of Calcium-activated potassium channel subunit alpha-1 (Homo sapiens) + Leucine-rich repeat-containing protein 26 (Homo sapiens) (Q2I0M4 whole entry, looked up, one chain of several): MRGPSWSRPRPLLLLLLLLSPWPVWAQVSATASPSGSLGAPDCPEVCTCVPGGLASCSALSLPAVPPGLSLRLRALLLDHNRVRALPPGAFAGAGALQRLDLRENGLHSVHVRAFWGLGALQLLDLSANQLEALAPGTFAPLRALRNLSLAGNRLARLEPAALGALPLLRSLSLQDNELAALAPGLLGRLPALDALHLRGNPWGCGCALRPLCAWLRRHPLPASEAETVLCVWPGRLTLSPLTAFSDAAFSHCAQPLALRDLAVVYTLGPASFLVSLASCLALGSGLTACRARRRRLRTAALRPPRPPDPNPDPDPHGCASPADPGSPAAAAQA

Cc1nc(-c2n[nH]c(=S)n2C)cs1
inactive: [1] -0.0125 | [2] -0.0212 | [3] 0.0116 | [4] -0.0241 | [5] 0.0365 | [6] 0.0188 | [7] 0.00398 | [8] 0.0232 | [9] -0.0295 | [10] -0.00583

Cc1ccc(S(C)(=O)=NC(=O)c2ccc(-c3cc(C(F)(F)F)nn3C)s2)cc1 (stereo not given)
inactive: [1] -0.000678 | [2] 0.0247 | [3] -0.011 | [4] 0.0284 | [5] 0.0389 | [6] -0.0362 | [7] 0.013 | [8] 0.015 | [9] 0.00574 | [10] 0.0204

CC(=O)OCC(OC(C)=O)C(OC(C)=O)C(OC(C)=O)C(C#N)OC(C)=O (stereo not given)
inactive: [1] 0.0435 | [2] -0.00373 | [3] 0.0398 | [4] 0.0383 | [5] -0.00671 | [6] -0.00122 | [7] -0.0156 | [8] 0.0587 | [9] -0.0186 | [10] -0.0705

Cc1c(O)nc2ccccn2c1=O
inactive: [1] 0.0365 | [2] -0.00065 | [3] 0.0329 | [4] 0.00904 | [5] 0.0423 | [6] -0.0111 | [7] 0.0248 | [8] 0.00886 | [9] 0.0309 | [10] 0.0209

CCOC(=O)C(C#N)=CNc1ccccc1OC(F)(F)F
inactive: [1] -0.00694 | [2] -0.036 | [3] 0.0178 | [4] 0.027 | [5] -0.0183 | [6] -0.0335 | [7] -0.00201 | [8] -0.00638 | [9] -0.0357 | [10] -0.0488

CC1(C)CCc2cc(C=NNC(=O)c3cccc(Cl)c3Cl)ccc2O1
inactive: [1] -0.00742 | [2] 0.0223 | [3] -0.00817 | [4] 0.0599 | [5] 0.0181 | [6] -0.00408 | [7] 0.0163 | [8] -0.000312 | [9] -0.0646 | [10] 0.00986

CSc1n[nH]c(N)c1S(=O)(=O)C(C)C
inactive: [1] 0.0369 | [2] 0.0175 | [3] 0.0116 | [4] -0.00921 | [5] 0.0306 | [6] -0.018 | [7] 0.0133 | [8] -0.00282 | [9] 0.0217 | [10] 0.0141

O=C(O)c1cccc(CSc2cccs2)c1
inactive: [1] 0.0692 | [2] 0.0279 | [3] 0.0398 | [4] 0.000664 | [5] 0.0207 | [6] 0.0115 | [7] 0.0346 | [8] 0.018 | [9] 0.0269 | [10] 0.0372

C#Cc1cccc(NS(=O)(=O)c2ccc(Cl)c(Cl)c2)c1
active: [1] 0.107 | [2] 0.533 | [3] 0.116 | [4] 0.222 | [5] 0.182 | [7] 0.291 | [8] 0.158 | [9] 0.196
inactive: [6] -0.0107 | [10] -0.0633

Cc1cnc(N)c(C)n1
inactive: [1] 0.0781 | [2] 0.0374 | [3] 0.0872 | [4] -0.0219 | [5] 0.00805 | [6] -0.0212 | [7] -0.0766 | [8] 0.039 | [9] -0.0212 | [10] 0.0123

CCCOc1ccccc1C=NNC(=S)Nc1ccc(C)c(C)c1
inactive: [1] 0.0357 | [2] 0.0157 | [3] 0.00918 | [4] 0.0274 | [5] -0.0242 | [6] -0.0214 | [7] 0.0271 | [8] -0.0014 | [9] 0.00171 | [10] 0.0415

CC12CCC(c3c1nn(-c1ccccc1)c3C(F)(F)F)C2(C)C (stereo not given)
inactive: [1] 0.0382 | [2] 0.00752 | [3] 0.00374 | [4] 0.00603 | [5] 0.00466 | [6] 0.00439 | [7] -0.0295 | [8] 0.0124 | [9] -0.0271 | [10] -0.0353

O=c1[nH]c2ccc(Cl)cc2c2oc(-c3ccccc3)nc12
inactive: [1] -0.0228 | [2] 0.00567 | [3] -0.059 | [4] -0.0224 | [5] -0.0128 | [6] 0.01 | [7] 0.031 | [8] 0.0322 | [9] 0.0357 | [10] -0.0021

COC(=O)C(O)(c1ccc(NC(=O)c2ccc(Cl)c(Cl)c2)cc1)C(F)(F)F (stereo not given)
active: [2] 0.0948 | [4] 0.112 | [6] 0.0903 | [7] 0.216 | [8] 0.0948 | [9] 0.263
inactive: [1] -0.0296 | [3] -0.0715 | [5] 0.0984 | [10] 0.0206

Cc1onc(-c2ccccc2)c1N1C(=O)CCN(C(C)C)C1=O
active: [6] -0.0915
inactive: [1] -0.0312 | [2] -0.00917 | [3] -0.0373 | [4] -0.00603 | [5] -0.0319 | [7] 0.0435 | [8] -0.0125 | [9] -0.0122 | [10] 0.000512

COC(=O)c1cc(S(=O)(=O)N(Cc2ccc(OC)cc2)Cc2cccn2C)oc1C
inactive: [3] -0.0509
active: [1] -0.118 | [2] -0.0838 | [4] -0.483 | [5] -0.414 | [6] -0.56 | [7] -0.496 | [8] -0.122 | [9] -0.289 | [10] -0.135

COc1ccccc1NC(=S)NNC(=O)CSc1ccccc1[N+](=O)[O-]
inactive: [1] 0.0388 | [2] 0.0156 | [3] 0.0403 | [4] 0.0916 | [5] 0.0332 | [6] -0.0193 | [7] 0.0469 | [8] 0.064 | [9] 0.00382 | [10] -0.0222

CS(=O)(=NS(=O)(=O)c1ccc(OC(F)(F)F)cc1)c1ccccc1 (stereo not given)
inactive: [1] 0.0244 | [2] -0.0162 | [3] 0.018 | [4] -0.00984 | [5] 0.0614 | [6] 0.00979 | [7] -0.0151 | [8] 0.00446 | [9] 0.0404 | [10] 0.0068

Cc1cc(NS(=O)(=O)c2ccc(NC(=O)c3nccnc3C(=O)O)cc2)no1
active: [5] -0.136
inactive: [1] -0.0365 | [2] 0.00855 | [3] -0.054 | [4] -0.0573 | [6] -0.0122 | [7] 0.022 | [8] -0.0352 | [9] 0.0165 | [10] -0.0416

Cc1cc(Sc2nnc(N=CN(C)C)s2)c2ccccc2n1
inactive: [1] 0.0126 | [2] 0.0257 | [3] -0.0453 | [4] -0.0187 | [5] 0.011 | [6] 0.0403 | [7] 0.0231 | [8] 0.0658 | [9] 0.0604 | [10] 0.0405

O=C1c2ccccc2NC(c2cc(Cl)cc(Cl)c2O)N1Cc1cccnc1 (stereo not given)
active: [2] 0.0897 | [4] 0.104 | [9] 0.0953
inactive: [1] 0.0629 | [3] 0.0333 | [5] 0.0598 | [6] 0.00967 | [7] 0.0327 | [8] 0.0578 | [10] -0.0554

O=C(O)CC1(CC(=O)Nc2cccc3nsnc23)CCCCC1
inactive: [1] 0.0408 | [2] 0.0186 | [3] 0.0387 | [4] 0.0555 | [5] 0.00374 | [6] 0.055 | [7] 0.00874 | [8] 0.00584 | [9] 0.0536 | [10] 0.0319

COc1ccc(C(C)=NO)cc1CN1CCCC1
inactive: [1] 0.00748 | [2] 0.0291 | [3] 0.0236 | [4] 0.062 | [5] 0.0507 | [6] 0.0203 | [7] 0.0511 | [8] -0.0181 | [9] -0.0237 | [10] 0.0863

O=C(CN1CCOCC1)Nc1ccccc1Sc1nccc(C(F)(F)F)n1
inactive: [1] 0.0122 | [2] -0.00692 | [3] -0.0219 | [4] -0.00275 | [5] 0.0522 | [6] -0.0101 | [7] -0.0285 | [8] -0.0136 | [9] 0.0162 | [10] 0.0195

CS(=O)(=O)NNc1c(Cl)cc(Cl)cc1Cl
inactive: [1] 0.00053 | [2] -0.000501 | [3] -0.00312 | [4] 0.0402 | [5] 0.016 | [6] 0.0374 | [7] -0.0143 | [8] 0.00102 | [9] 0.0275 | [10] 0.0607

O=C(O)c1ccccc1C(=O)NCc1ccccc1OC(F)(F)F
inactive: [1] -0.05 | [2] -0.0181 | [3] -0.0248 | [4] 0.0063 | [5] -0.076 | [6] -0.0155 | [7] -0.0505 | [8] -0.0385 | [9] -0.0255 | [10] 0.0015
